What all share (test): NCI-60 one-dose screen, 48 h (100 = growth as untreated, 0 = no growth, -100 = all killed)
One assay has as its system SK-MEL-2 melanoma. As to conditions: 10 µM unless noted.
The next assay concerns EKVX NSCLC. As to conditions: 10 µM unless noted.
The subject of the next assay is SN12C renal. As to conditions: 10 µM unless noted.
Another assay concerns UO-31 renal. As to conditions: 10 µM unless noted.
A further assay relates to TK-10 renal. As to conditions: 10 µM unless noted.
Another assay deals with ACHN renal. As to conditions: 10 µM unless noted.
The test system of the next assay is CAKI-1 renal. As to conditions: 10 µM unless noted.
For another assay, the system named is A498 renal. As to conditions: 10 µM unless noted.
For a further assay, the system named is CCRF-CEM leukemia. As to conditions: 10 µM unless noted.
A further assay deals with MOLT-4 leukemia. As to conditions: 10 µM unless noted.
A further assay relates to SR leukemia. As to conditions: 10 µM unless noted.
Another assay has as its system RPMI-8226 leukemia. As to conditions: 10 µM unless noted.
A further assay has as its system OVCAR-8 ovarian. As to conditions: 10 µM unless noted.
Another assay has as its system OVCAR-5 ovarian. As to conditions: 10 µM unless noted.
For the next assay, the system named is OVCAR-4 ovarian. As to conditions: 10 µM unless noted.
Another assay has as its system SK-OV-3 ovarian. As to conditions: 10 µM unless noted.
In the next assay the test system is IGROV1 ovarian. As to conditions: 10 µM unless noted.
The subject of another assay is OVCAR-3 ovarian. As to conditions: 10 µM unless noted.
The test system of a further assay is HS 578T breast. As to conditions: 10 µM.
Another assay concerns NCI/ADR-RES ovarian. As to conditions: 10 µM unless noted.

Compounds without any hit were thinned out: in the full panel of roughly 83,000, 20% have a hit.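 Interpretation: 100, growth as untreated; towards 0, rising growth inhibition; 0, no net growth; 0 to -100, cell death. Compounds scoring below 10 were considered active.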 A number with no mark means an inactive call. Active and inactive are the calls of the source.

We go through 7 compounds from PubChem BioAssay (NCI).

Turning to `COc1cc(C)cc2oc3oc(=O)c(-c4csc(-c5cc6ccccc6oc5=O)n4)cc3c(=O)c12`, the growth in the assay on SK-MEL-2 melanoma was 124%; with EKVX NSCLC it was 107%; in the assay with SN12C renal it was 102%; with UO-31 renal, 88.6%; in the assay with TK-10 renal, 121%; with ACHN renal, 104%. Moreover, the growth in the assay with CAKI-1 renal is 96.1%; in the assay on A498 renal it was 107%; in the assay with CCRF-CEM leukemia, 105%; in the assay on MOLT-4 leukemia it was 108%; in the assay with SR leukemia, 113%; with RPMI-8226 leukemia, 109%. The growth with OVCAR-8 ovarian is 103%; in the assay on OVCAR-5 ovarian, 109%; in the assay with OVCAR-4 ovarian, 106%; in the assay with SK-OV-3 ovarian, 120%; with IGROV1 ovarian it was 117%; in the assay with OVCAR-3 ovarian, 116%. The growth is 120% with HS 578T breast and 105% in the assay on NCI/ADR-RES ovarian.
Turning to `O=C(OCc1ccc2c(Br)cc(Br)c(O)c2n1)c1cc2ccccc2[nH]1`, the growth is -20.6% (active) with SK-MEL-2 melanoma; -65.5% (active) in the assay on EKVX NSCLC; -79.2% (active) with SN12C renal; -100% (active) in the assay on UO-31 renal; -94.2% (active) in the assay with TK-10 renal; -100% (active) with ACHN renal. Further, the growth in the assay with CAKI-1 renal is -97.6% (active); with A498 renal, -1.86% (active); with CCRF-CEM leukemia, 2.81% (active); in the assay with MOLT-4 leukemia, -8.64% (active); in the assay with SR leukemia, 3.2% (active); in the assay with RPMI-8226 leukemia it was -25.2% (active). The growth in the assay with OVCAR-8 ovarian is -23.7% (active); in the assay with OVCAR-5 ovarian, -85.4% (active); in the assay with OVCAR-4 ovarian, -21.2% (active); with SK-OV-3 ovarian, 68.8%; in the assay with IGROV1 ovarian, -91.5% (active); in the assay with OVCAR-3 ovarian it was -80.8% (active). For the same compound, the growth in the assay on HS 578T breast was -4.51% (active); in the assay on NCI/ADR-RES ovarian it was -55.2% (active).
For the compound `C#CC[C@@H]1C[C@]2(C)[C@H]3CC=C4[C@H]5CC(C)(C)CC[C@]5(C(=O)NCCCCN)CC[C@@]4(C)[C@]3(C)CC[C@H]2C(C)(C)[C@H]1OC(C)=O`, the growth was 98.9% with SK-MEL-2 melanoma; 81.1% in the assay with EKVX NSCLC; -51.2% (active) in the assay on SN12C renal; -44.3% (active) in the assay with UO-31 renal; -27.5% (active) in the assay with TK-10 renal; -91.6% (active) in the assay on ACHN renal. In addition, the growth is -70% (active) with CAKI-1 renal; 104% with A498 renal; 17.9% with CCRF-CEM leukemia; 12.2% in the assay on MOLT-4 leukemia; 0.939% (active) in the assay on SR leukemia; -10.2% (active) in the assay on RPMI-8226 leukemia. Further, the growth in the assay with OVCAR-8 ovarian was 3.77% (active); in the assay on OVCAR-5 ovarian, 21.7%; in the assay with OVCAR-4 ovarian, 50.1%; in the assay with SK-OV-3 ovarian it was 116%; in the assay on IGROV1 ovarian, 32.8%; in the assay with OVCAR-3 ovarian, 49.3%. For the same compound, the growth was 94.3% with HS 578T breast and 81.7% in the assay with NCI/ADR-RES ovarian.
Turning to `CC[C@H](Nc1nc(C)nc(N)c1C#N)c1nc2cccc(NCc3ccc(C(=O)NO)cc3)c2c(=O)n1-c1ccccc1`, the growth was 67.2% in the assay with SK-MEL-2 melanoma; 12.7% in the assay on EKVX NSCLC; 7.89% (active) in the assay with SN12C renal; -12.5% (active) with UO-31 renal; 2% (active) with TK-10 renal; 2.03% (active) with ACHN renal. Further, the growth is -11.1% (active) with CAKI-1 renal; -27.1% (active) in the assay on A498 renal; 6.17% (active) with CCRF-CEM leukemia; 2.8% (active) with MOLT-4 leukemia; 0.66% (active) in the assay with SR leukemia; 10.7% with RPMI-8226 leukemia. The growth in the assay with OVCAR-8 ovarian was 2.46% (active); in the assay on OVCAR-5 ovarian, 22.5%; in the assay with OVCAR-4 ovarian, 5.36% (active); in the assay on SK-OV-3 ovarian, -16.2% (active); in the assay on IGROV1 ovarian it was 5.14% (active); with OVCAR-3 ovarian it was 4.73% (active). The results for the growth with HS 578T breast and with NCI/ADR-RES ovarian were 21.6% and 59.4%, respectively.
In the case of `CC[C@H](Nc1nc(N)nc(C2CC2)c1C#N)c1nc2cccc(NCc3ccc(C(=O)NO)cc3)c2c(=O)n1-c1ccccc1`, the growth is 26.2% in the assay with SK-MEL-2 melanoma; 0.322% (active) in the assay on EKVX NSCLC; 9.34% (active) in the assay with SN12C renal; -80% (active) in the assay with UO-31 renal; 5.55% (active) in the assay with TK-10 renal; -21% (active) in the assay with ACHN renal. Also, the growth in the assay with CAKI-1 renal was -44.5% (active); with A498 renal, -8.64% (active); with CCRF-CEM leukemia it was 8.87% (active); with MOLT-4 leukemia, 2.13% (active); in the assay with SR leukemia, -0.809% (active); with RPMI-8226 leukemia it was 4.07% (active). Also, the growth is 1.08% (active) with OVCAR-8 ovarian; 14.8% in the assay on OVCAR-5 ovarian; 8.75% (active) with OVCAR-4 ovarian; -9.63% (active) in the assay with SK-OV-3 ovarian; 2.3% (active) in the assay with IGROV1 ovarian; 9.13% (active) in the assay on OVCAR-3 ovarian. The growth is 13.5% in the assay with HS 578T breast and 45.8% with NCI/ADR-RES ovarian.
For the compound `CCN1CCN(Cc2ccc(NC(=O)c3nc4ccc5[nH]ncc5c4c4c3CCCC4)cc2C(F)(F)F)CC1`, the growth is 92% in the assay on SK-MEL-2 melanoma; 74.3% in the assay on EKVX NSCLC; -75.6% (active) in the assay with SN12C renal; -91.8% (active) in the assay on UO-31 renal; -33.7% (active) in the assay on TK-10 renal; -97.1% (active) in the assay with ACHN renal. Further, the growth with CAKI-1 renal was -11.7% (active); in the assay on A498 renal, 93.2%; in the assay on CCRF-CEM leukemia, 3.68% (active); in the assay with MOLT-4 leukemia, -28.9% (active); in the assay with SR leukemia, -29.2% (active); in the assay with RPMI-8226 leukemia, -24.6% (active). Moreover, the growth in the assay with OVCAR-8 ovarian was -59.3% (active); in the assay with OVCAR-5 ovarian it was 48.9%; with OVCAR-4 ovarian it was 22.6%; in the assay with SK-OV-3 ovarian, 91.7%; in the assay on IGROV1 ovarian, -47.6% (active); in the assay with OVCAR-3 ovarian, -70.5% (active). Further, the growth is 84.8% in the assay with HS 578T breast and 18.8% with NCI/ADR-RES ovarian.
As for `Cc1c(O)c(=O)n(-c2ccccc2)n1C`, the growth with SK-MEL-2 melanoma was 112%; in the assay on EKVX NSCLC, 120%; with SN12C renal, 98.2%; in the assay with UO-31 renal, 79.6%; with TK-10 renal it was 112%; in the assay with ACHN renal it was 96.5%. Moreover, the growth is 107% in the assay with CAKI-1 renal; 120% in the assay on A498 renal; 118% in the assay on CCRF-CEM leukemia; 84.2% in the assay with MOLT-4 leukemia; 91.4% in the assay with SR leukemia; 104% with RPMI-8226 leukemia. The growth in the assay on OVCAR-8 ovarian is 109%; in the assay with OVCAR-5 ovarian, 87.2%; in the assay with OVCAR-4 ovarian, 111%; with SK-OV-3 ovarian, 105%; in the assay on IGROV1 ovarian, 117%; in the assay on OVCAR-3 ovarian it was 108%. Also, the results for the growth with HS 578T breast and in the assay on NCI/ADR-RES ovarian were 127% and 105%, respectively.
